The assay addresses Genome polyprotein (Dengue virus type 2 (strain 16681-PDK53)) (UniProt P29991). Nature of the assay: flavivirus cap methylation enzyme inhibition – biochemical, confirmation dose response, primary screen (AID 588689). To be noted: Dengue-2 NS5 methyltransferase capping enzyme assay, at 25 µM, stronger effect = higher value.
[1] abbreviates: measured here: pilot screen replicate inhibition.

Screen size: about 340,000 compounds; about 1,000 (0.29%) were called active. Cut-off read from the data, not from the text of the source: inconclusive = inhibition above about 29% without an active follow-up result; inactive = below that. The list is a sample of the results. Results with a measured potency or affinity are listed apart.

Turning to `CC1=CC(C)(C)C(C(=O)O)C(C(=O)O)C1` (stereo unspecified), the inhibition was -2.42% (inactive).

Consider `CCOC(=O)/C(C#N)=C1/C=C(C)c2ccccc2N1`, for which the inhibition was -9.35% (inactive). For the compound `O=C(O)COc1ccc2c(c1)O/C(=C\c1cccs1)C2=O`, the inhibition was -8.5% (inactive). Take `O=C(CSc1nncn1-c1ccccc1)N1CCCC1`: the inhibition was -4.17% (inactive).

For the compound `CCc1ccc(NC(=O)C2CCCN(S(=O)(=O)c3ccc4c(c3)CCCN4C(C)=O)C2)cc1` (stereo unspecified), the inhibition is 2.65% (inactive). As for `CC(C)C(O)P(=O)(OCc1ccccc1)c1ccc(N(C)C)cc1` (stereo unspecified), the inhibition was 1.35% (inactive). Under setting [1], the inhibition was -3.66%. `CCOC(=O)C1CCCN1C(=O)c1ccc(OC)c(Br)c1` (stereo unspecified): the inhibition was 0% (inactive). On the same count and under the same terms, next, `Cc1[nH]c2ccc(Br)cc2c(=S)c1C/C=C/Cl`: 0% (inactive). `CC(=O)c1coc2c1cc(O)c1ccccc12`: the inhibition is -0.78% (inactive). `CC(=O)c1c(C)oc2c1cc(O)c1ccccc12`: the inhibition is -5.41% (inactive). Same read-out and setting: the value for `CCN(C(=O)CCN1C(=O)c2ccccc2S1(=O)=O)c1ccccc1` was -2.22% (inactive); that for `COc1ccc(C(=O)N2CCOC2CNC(=O)C(=O)NCc2ccc(C)cc2)cc1` (stereo unspecified) was 1.73% (inactive).

`CSc1nc(-c2ccccc2)nc(NC(=O)C(C)C)c1C(C)=O`: the inhibition was -10.3% (inactive). On the same count and under the same terms, the value for `O=C(NC1CC2CCCC(C1)N2S(=O)(=O)c1ccccc1)c1ccco1` (stereo unspecified) was 1.41% (inactive); that for `CSCC[C@H](NC(=O)c1cccs1)c1nnc2ccccn12` was 5.35% (inactive); that for `Cc1oc2c(cc(NS(=O)(=O)c3ccc(F)cc3)c3ccccc32)c1C(=O)O` was 11.6% (inactive). Turning to `CCOC(=O)c1c(C)oc2ccc(NS(=O)(=O)c3ccc(C(=O)O)cc3)cc12`, the inhibition was 4.37% (inactive).

Turning to `CC(=O)c1c(C)oc2c1cc(NS(=O)(=O)c1ccc(C(=O)O)cc1)c1ccccc12`, the inhibition was 15.7% (inactive). On the same count and under the same terms, next, `COc1ccc(S(=O)(=O)Nc2cc3c(C(C)=O)c(C)oc3c3ccccc23)cc1`: -1.56% (inactive); `O=C(Cn1cnc2ccccc2c1=O)NCC(=O)N1CCN(Cc2ccc3c(c2)OCO3)CC1`: -2.08% (inactive); `Cc1cccc(NC(=O)Nc2cnccn2)c1`: -2.65% (inactive). Same read-out and setting: the value for `Cn1c(=O)c2c(ncn2CCC(=O)N/N=C/c2cccnc2)n(C)c1=O` was 0.78% (inactive); that for `CN1C(=O)N(c2ccc(Cl)cc2)C(C)(O)CC1(C)C` (stereo unspecified) was -7.17% (inactive); that for `COc1cc2cccc(OC)c(=O)c2c(O)c1OC` was -2.72% (inactive). Same read-out and setting: next, `Oc1cccc2cc3cccc(O)c3c(O)c12`: -2.2% (inactive). Consider `O=C(COC(=O)CCC(=O)c1cccs1)NCCc1ccccc1`, for which the inhibition was 10.1% (inactive). Still for that read-out and setting: the value for `Cc1cccc(NC(=O)c2cccc(NC(=O)c3ccco3)c2)c1` was -3.49% (inactive); that for `Cc1cc(-c2ccccc2)nc2[nH]n(-c3ccccc3)c(=O)c12` was 14.4% (inactive). Take `O=c1c2c(C(F)(F)F)cc(C(F)(F)F)nc2[nH]n1-c1ccccc1`: the inhibition was 12% (inactive). Regarding `COC(C(=O)Nc1ccccc1C(=O)N1CCOCC1)c1ccccc1` (stereo unspecified), the inhibition was -4.55% (inactive). As to `CN1C(=O)C(C)(C)c2cc(S(=O)(=O)NCc3ccc(Cl)cc3)ccc21`, the inhibition is 0% (inactive). Take `O=C(O)c1cc(=O)c2c(Cl)cc(Cl)cc2[nH]1`: the inhibition was -1.47% (inactive). With `O=C(O)/C(=C\c1ccccc1)c1ccccc1`, the inhibition was -3.95% (inactive). The same measure, in the same setting: the value for `COc1ccc(C(=O)Nc2ccc3nc(N4CCOCC4)sc3c2)cc1OC` was -1.84% (inactive); that for `c1csc(-c2cc(N3CCCCC3)c3ccccc3n2)c1` was -2.61% (inactive). The same measure, in the same setting: next, `O=c1c2ccccc2nc(/C=C/c2ccc([N+](=O)[O-])cc2)n1CCCO`: -2.58% (inactive); `Cc1cnc(=O)[nH]c1SCc1ccc([N+](=O)[O-])cc1`: 9.19% (inactive); `CCOC(=O)N1CCC(NC(=O)c2cc3sccc3n2CC)CC1`: -4.86% (inactive). On the same count and under the same terms, next, `Oc1cccc(/C=N/NC(=S)Nc2cccnc2)c1O`: -2.88% (inactive). With `Oc1c(Br)cc(Br)cc1/C=N/Nc1ccc(Cl)nn1`, the inhibition is 7.11% (inactive). Same read-out and setting: the value for `Oc1ccc(/C=N/NC(=S)Nc2cccnc2)c(O)c1` was -3.64% (inactive). Consider `CCN(CC)c1ccc(/C=N/Nc2cccc(C)c2)c(O)c1`, for which the inhibition was 7.27% (inactive). As for `Cc1cccc(N/N=C/c2ccccc2O)c1`, the inhibition was -8.43% (inactive). For the compound `Oc1ccc(/C=N/Nc2ccc(Cl)nn2)cc1O`, the inhibition is 2.61% (inactive). On the same count and under the same terms, next, `COc1ccc(CCC(=O)N2CCN(C3CCCCC3)CC2)cc1`: -7.21% (inactive). For the compound `CC(=O)N1CCN(Cc2nc3cc(NC(=O)c4ccccc4C)ccc3n2C)CC1`, the inhibition was -0.69% (inactive). Still for that read-out and setting: the value for `Cc1cc2ncn(C3CC(O)C(CO)O3)c2cc1C` (stereo unspecified) was 2.33% (inactive); that for `COc1ccc(-c2nn(-c3ccccc3)cc2/C=N/NC(=O)c2cccc(S(=O)(=O)Nc3ccccc3OC)c2)cc1` was -3.64% (inactive). Turning to `C=CCc1cccc2cc(C(=O)N3CCN(C(=O)c4ccccc4)CC3)c(=O)oc12`, the inhibition is -4.98% (inactive). Still for that read-out and setting: next, `C[C@@H]1CN([C@@H](C)CO)S(=O)(=O)c2ccc(Br)cc2O[C@H]1CN(C)C(=O)c1ccncc1`: -4.96% (inactive). On the same count and under the same terms, next, `O=C1NC(=O)/C(=C\c2ccc(Oc3ccc([N+](=O)[O-])cn3)cc2)S1`: 10.2% (inactive); `O=C1NC(=S)N/C1=C\c1cccc([N+](=O)[O-])c1`: 2.76% (inactive); `Cc1ccc(/C=C2\NC(=S)NC2=O)cc1[N+](=O)[O-]`: 3.12% (inactive). Take `O=C(c1ccc(N2CCOCC2)c([N+](=O)[O-])c1)N1CCN(c2ccccc2)CC1`: the inhibition is -9.43% (inactive).

As for `CN(C)c1ccc(/C=N/NC(N)=S)cc1[N+](=O)[O-]`, the inhibition is -11.3% (inactive). Still for that read-out and setting: next, `CC(C)CN(CC(C)C)c1ccc(/C=N/n2cnnc2)cc1[N+](=O)[O-]`: -1.82% (inactive). Still for that read-out and setting: the value for `COc1ccc(N2CCN(C(=O)c3ccccc3)CC2)c([N+](=O)[O-])c1` was 0% (inactive); that for `O=C1c2ccccc2C(=O)N1/N=C/c1ccc(Oc2ccc([N+](=O)[O-])cn2)cc1` was -2.91% (inactive). For `COc1ccc(NC(=O)C2CCCN(C(=O)c3ccc(Cl)cc3)C2)cc1S(=O)(=O)N(C)C` (stereo unspecified), the inhibition is -6.34% (inactive). As for `CCOc1ccc(NC(=O)c2ccc3c(c2)N(Cc2ccc(F)cc2)C(=O)CS3=O)cc1` (stereo unspecified), the inhibition was -7.95% (inactive). On the same count and under the same terms, next, `COCCN(C(=S)Nc1ccc(Cl)cc1OC)C1CCN(C(C)=O)CC1`: -5.17% (inactive); `Cc1cc2c(cc1S(=O)(=O)N1CCOCC1)NC(=O)CO2`: -0.83% (inactive). With `COc1ccc(S(=O)(=O)NCC2CCCO2)cc1NC(=O)c1ccc(Cl)cc1` (stereo unspecified), the inhibition was -0.72% (inactive). The same measure, in the same setting: next, `C[C@@H]1CN([C@H](C)CO)C(=O)c2cc(NS(=O)(=O)c3cn(C)cn3)ccc2O[C@H]1CN(C)C(=O)Nc1ccccc1`: -1.59% (inactive); `Cc1ccc(C(=O)NC(=S)Nc2ccc(N3CCOCC3)cc2)c(C)c1`: -1.43% (inactive). Take `COc1cccc(N(C(=O)c2snc(C(N)=O)c2N)C(C(=O)NCC2CCCO2)c2ccc(F)cc2)c1` (stereo unspecified): the inhibition is -6.68% (inactive). `CN(C)c1ccc(/C=N/N=C(N)N)cc1[N+](=O)[O-]`: the inhibition is -2.95% (inactive). On the same count and under the same terms, next, `O=C1NC(=O)c2cc(Oc3ccc([N+](=O)[O-])cc3)ccc21`: 0.39% (inactive); `COc1cc(C=O)ccc1OS(=O)(=O)c1ccccc1[N+](=O)[O-]`: -9.17% (inactive); `COc1ccc(C=O)cc1OS(=O)(=O)c1ccccc1[N+](=O)[O-]`: 11% (inactive). Take `O=C1Nc2ccccc2/C1=C/c1ccc([N+](=O)[O-])cc1`: the inhibition was -15.7% (inactive). Same read-out and setting: the value for `CN(C)c1ccc(/C=C/C(=O)c2ccccc2)cc1[N+](=O)[O-]` was 7.8% (inactive); that for `CC(C)(C)NC(=O)CN(C(=O)C1CSC(=O)C1)c1ccccc1F` (stereo unspecified) was -7.12% (inactive); that for `O=C(O)c1ccc(NC(=O)c2cccc(C(=O)Nc3ccc(C(=O)O)cc3)n2)cc1` was -1.63% (inactive). On the same count and under the same terms, the value for `Cc1ncn(-c2ccccc2)c1-c1ccccc1` was 0% (inactive); that for `CCN(CC)S(=O)(=O)c1ccc(OC)c(NS(=O)(=O)c2cccc(C(=O)O)c2)c1` was 7.95% (inactive); that for `CC(=O)n1cc(CO)c2ccccc21` was -0.72% (inactive). Still for that read-out and setting: next, `CN=C1S/C(=C\c2cn(CC(=O)OC)c3ccccc23)C(=O)N1C`: -17.1% (inactive). For the compound `COC(=O)Cn1cc(C(=O)OC)c2ccccc21`, the inhibition is -2.39% (inactive). On the same count and under the same terms, the value for `CC(=O)n1cc(/C=C2/N=C(c3ccccc3)OC2=O)c2ccccc21` was 19.9% (inactive); that for `COc1ccc(/C=N/NC(=O)c2ccc(O)cc2O)cc1CSc1ccccn1` was 2.91% (inactive). Same read-out and setting: the value for `CCOC(=O)c1c(NC(=O)CSc2nnnn2C)sc(C)c1C` was -3.98% (inactive). Same read-out and setting: the value for `Cc1ccc(C2NC(=S)N3C(c4ccc(C)cc4)NC(=S)N23)cc1` (stereo unspecified) was -0.57% (inactive); that for `O=C(Nc1ccc2c(c1)C(=O)c1ccccc1-2)c1ccccc1` was -0.39% (inactive); that for `CCn1c2ccccc2c2cc(NC(C)=O)ccc21` was 4.77% (inactive). For `CCn1c2ccccc2c2cc(NC(=O)c3ccccc3[N+](=O)[O-])ccc21`, the inhibition was 1.28% (inactive).

Consider `COc1cccc(NC(=O)c2ccccc2-c2ccccc2C(=O)O)c1`, for which the inhibition is -10.1% (inactive). Still for that read-out and setting: the value for `O=C(O)c1ccccc1-c1ccccc1C(=O)Nc1cccc(-c2nc3ccccc3o2)c1` was 8.19% (inactive); that for `COc1ccc(NC(=O)c2ccccc2-c2ccccc2C(=O)O)cc1` was -8.51% (inactive). For `CC(=O)Nc1ccc(-c2nc3cc(Cl)ccc3o2)cc1`, the inhibition was 0% (inactive). Regarding `Cc1ccc(NC(=O)c2ccccc2-c2ccccc2C(=O)O)cc1C`, the inhibition was -2.19% (inactive). Still for that read-out and setting: next, `CCN(CC)S(=O)(=O)c1cccc(NC(=O)COC(=O)/C=C/c2cccs2)c1`: -2.65% (inactive); `O=C(O)C1CCN(C(=O)Cc2ccccc2)CC1`: 2.22% (inactive). `c1ccc(C2CC(c3ccccc3)C(c3ccccc3)N2)cc1` (stereo unspecified): the inhibition is -3.92% (inactive). Further, the inhibition under setting [1] was -2.44%.

Usually inhibition stands for the relative decrease from the control value, in per cent.

The record behind these values is PubChem BioAssay AID588689 (Southern Research Specialized Biocontainment Screening …, 2011).
